Experimental data published in PubChem BioAssay (EPA / NIEHS).
Values joined by “and” are separate entries in the source; they are usually repeats but may differ in a detail not shown here. Equal entries are not always repeated. Records with an inconclusive call do not appear. Some structures have more than one record in an assay (separate samples or runs), and their calls can disagree. Active and inactive are the calls of the source. Rule for the calls: active = hit-call score of the fitted dose curve at least 0.9, where 1 is the maximum; inconclusive = response in the unintended direction; inactive = score below 0.9.

Legend:
[1] = ATG_XTT_Cytotoxicity: Cytotoxicity Assessment in the Attagene TRANS-FACTORIAL HepG2 Assay (AID 2283584)
Summary of the method: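 HepG2 cells transiently transfected with GAL4-UAS multiple reporter units, dosed 24 h; cytotoxicity read by XTT as loss of signal versus DMSO baseline.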

[2] = TOX21_p53_BLA_p2_viability: Viability Assessment in the Tox21 HCT-116 p53 Agonism Beta-lactamase Assay, Phase 2 (AID 2283591);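 note: actives lower the ATP signal meaning cytotoxicity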
Summary of the method: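 HCT116 p53-bla cells, 4000/well, dosed after 5 h plating (217-fold dilution of DMSO stocks) and incubated 16 h at 37C. Viability taken as cellular ATP by CellTiter-Glo luminescence after 30 min RT; signal loss marks cytotoxicity.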

[3] = biological target: Cellular tumor antigen p53 (Homo sapiens) (UniProt P04637); assay: TOX21_p53_BLA_p2_ratio: Tox21 HCT-116 p53 Agonism Beta-lactamase Assay, Ratio, Phase 2 (AID 2283592)
Summary of the method: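 First, HCT116 reporter cells settle for 5 h at 37C. Next, DMSO compound solutions are pinned in (217-fold dilution) and left 16 h. Finally, CCF4-AM substrate is loaded 2 h at room temperature and the 460/530 nm ratio read.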

[4] = TOX21_p53_BLA_p3_viability: Viability Assessment in the Tox21 HCT-116 p53 Agonism Beta-lactamase Assay, Phase 3 (AID 2283593);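 note: cells exposed to compound for 16 h before reading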
Summary of the method: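 HCT116 cells, 4000/well, dosed 5 h after plating by pin transfer (217-fold dilution from DMSO stock) and incubated 16 h at 37C, 5% CO2. Viability read as ATP luminescence with CellTiter-Glo after 30 min at room temperature.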

[5] = biological target: Cellular tumor antigen p53 (Homo sapiens) (UniProt P04637); assay: TOX21_p53_BLA_p3_ratio: Tox21 HCT-116 p53 Agonism Beta-lactamase Assay, Ratio, Phase 3 (AID 2283596)
Summary of the method: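 Cells were seeded at 4000/well, rested 5 h at 37C, then dosed with DMSO compound solutions (217-fold dilution) for 16 h. CCF4-AM substrate was loaded for 2 h at room temperature, and the 460/530 nm emission ratio was fitted for gain of signal versus DMSO.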

[6] = TOX21_p53_BLA_p4_viability: Viability Assessment in the Tox21 HCT-116 p53 Agonism Beta-lactamase Assay, Phase 4 (AID 2283597);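 note: hits lower the luminescence signal meaning cytotoxicity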
Summary of the method: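 4000 HCT116 cells per well; 5 h attachment; compounds from DMSO, 217-fold dilution; 16 h at 37C. Then CCF4-AM, 2 h RT, followed by CellTiter-Glo, 30 min RT, luminescence. Decrease = cytotoxicity.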

[7] = biological target: Cellular tumor antigen p53 (Homo sapiens) (UniProt P04637); assay: TOX21_p53_BLA_p5_ratio: Tox21 HCT-116 p53 Agonism Beta-lactamase Assay, Ratio, Phase 5 (AID 2283599)
Summary of the method: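 HCT-116 p53-bla cells (4000/well) plated 5 h, dosed with compound (217-fold DMSO dilution) for 16 h at 37 C; CCF4-AM substrate 2 h at room temperature. Activity is the 460/530 nm emission ratio (405 nm excitation), fitted in gain-of-signal direction versus DMSO.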

[8] = TOX21_p53_BLA_p5_viability: Viability Assessment in the Tox21 HCT-116 p53 Agonism Beta-lactamase Assay, Phase 5 (AID 2283600)
Summary of the method: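 Decreased CellTiter-Glo luminescence denotes lost viability. Exposure: 16 h at 37C, 5% CO2, with compounds from DMSO stocks diluted 217-fold in wells of 4000 cells.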

[9] = biological target: Cellular tumor antigen p53 (Homo sapiens) (UniProt P04637); assay: TOX21_p53_BLA_p4_ratio: Tox21 HCT-116 p53 Agonism Beta-lactamase Assay, Ratio, Phase 4 (AID 2283601)
Summary of the method: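 HCT-116 p53 beta-lactamase reporter cells (4000/well) preincubated 5 h, then compound (217-fold dilution of DMSO stock) for 16 h at 37C. CCF4-AM substrate added 2 h at room temperature; 460/530 nm emission ratio fitted upward versus DMSO.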

[10] = Tanguay_ZF_120hpf_MORT_legacy: (Legacy) Oregon State University Tanguay Lab 120 Hour Post-fertilization zebrafish Assay for Mortality (AID 2283633);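 for AC50: fitted as increase in binary mortality versus DMSO negative control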
Summary of the method: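 Dechorionated Tropical 5D wild-type zebrafish embryos, one per well from 6 hpf, static exposure in 0.64% DMSO at 28C until 120 hpf. Mortality scored as binary by brightfield microscopy at 24 and 120 hpf.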

[11] = Tanguay_ZF_120hpf_YSE_legacy: (Legacy) Oregon State University Tanguay Lab 120 Hour Post-fertilization zebrafish Assay for Yolk Sac Edema (AID 2283634)
Summary of the method: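 Dechorionated Tropical 5D wild-type zebrafish embryos were exposed statically, one per well, from 6 to 120 hpf at 28C in 0.64% DMSO. Yolk sac edema was scored present/absent by brightfield at 120 hpf, and dead embryos were excluded.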

[12] = Tanguay_ZF_120hpf_AXIS_legacy: (Legacy) Oregon State University Tanguay Lab 120 Hour Post-fertilization zebrafish Assay for Body Axis Malformation (AID 2283635)
Summary of the method: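 Dechorionated wild-type Tropical 5D zebrafish embryos, one per well, statically exposed from 6 hpf to 120 hpf at 28C in 0.64% DMSO final. Body axis malformation scored present/absent by brightfield microscopy at 120 hpf; dead embryos excluded.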

[13] = Tanguay_ZF_120hpf_EYE_legacy: (Legacy) Oregon State University Tanguay Lab 120 Hour Post-fertilization zebrafish Assay for Eye Malformation (AID 2283636);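 note: binary presence or absence of eye malformation scored by brightfield in 120 hpf larvae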
Summary of the method: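 5D wild-type embryos, pronase-dechorionated at 4 hpf; static exposure 6–120 hpf, 28C, dark; DMSO 0.64% final; 5uM trimethyltin chloride positive control. Binary eye-defect scoring at 120 hpf; dead embryos not scored.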

[14] = Tanguay_ZF_120hpf_SNOU_legacy: (Legacy) Oregon State University Tanguay Lab 120 Hour Post-fertilization zebrafish Assay for Snout Malformation (AID 2283637)
Summary of the method: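 Binary brightfield scoring of snout malformation at 120 hpf. Dechorionated 5D wild-type embryos, one per well, static exposure from 6 hpf at 28C, sealed and dark; final DMSO 0.64% (vol/vol), DMSO as baseline; 5uM trimethyltin chloride positive control.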

[15] = Tanguay_ZF_120hpf_JAW_legacy: (Legacy) Oregon State University Tanguay Lab 120 Hour Post-fertilization zebrafish Assay for Jaw Malformation (AID 2283638);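 for AC50: active means more embryos with jaw malformation than DMSO controls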
Summary of the method: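 Dechorionated Tropical 5D wild-type zebrafish embryos, one per well, exposed statically from 6 hpf to 120 hpf at 28C in 0.64% DMSO. Jaw malformation was scored by brightfield microscopy as present or absent. It was not scored in dead embryos.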

[16] = Tanguay_ZF_120hpf_OTIC_legacy: (Legacy) Oregon State University Tanguay Lab 120 Hour Post-fertilization zebrafish Assay for Otic Vesicle Malformation (AID 2283639)
Summary of the method: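 Wild-type zebrafish larvae, whole-embryo exposure from early stage to 120 hpf at 28C. Binary brightfield scoring of otic vesicle morphology, fitted in the positive direction against the DMSO baseline.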

[17] = Tanguay_ZF_120hpf_PE_legacy: (Legacy) Oregon State University Tanguay Lab 120 Hour Post-fertilization zebrafish Assay for Pericardial Edema (AID 2283640)
Summary of the method: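 Tropical 5D wild-type zebrafish embryos were statically exposed until 120 hpf at 28C, with 0.64% DMSO final. Pericardial edema was scored by brightfield as present or absent; endpoints were not scored in dead embryos.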

[18] = Tanguay_ZF_120hpf_SOMI_legacy: (Legacy) Oregon State University Tanguay Lab 120 Hour Post-fertilization zebrafish Assay for Somite Malformation (AID 2283647)
Summary of the method: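 Dechorionated Tropical 5D wild-type zebrafish embryos, one per well from 6 hpf, statically exposed at 28C to 120 hpf in 0.64% DMSO; somite malformation scored present/absent by brightfield; trimethyltin 5 uM positive control; dead embryos not scored.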

[19] = Tanguay_ZF_120hpf_PFIN_legacy: (Legacy) Oregon State University Tanguay Lab 120 Hour Post-fertilization zebrafish Assay for Pectoral Fin Malformation (AID 2283648);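 note: each larva judged yes or no for fin defect by brightfield with dead larvae skipped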
Summary of the method: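 Binary pectoral fin malformation call at 120 hpf by brightfield microscopy; 5D wild-type zebrafish, chorion removed at 4 hpf, one embryo per well from 6 hpf, static exposure at 28C; DMSO (0.64% final) as baseline.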

[20] = Tanguay_ZF_120hpf_BRAI_legacy: (Legacy) Oregon State University Tanguay Lab 120 Hour Post-fertilization zebrafish Assay for Brain Malformation (AID 2283641)
Summary of the method: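 Tropical 5D wild-type zebrafish embryos exposed statically until 120 hpf at 28C, 0.64% DMSO final, sealed and dark. Brain malformation scored present/absent by brightfield at 120 hpf; dead embryos excluded. Trimethyltin chloride 5uM positive control.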

Measured: AC50

Chain of Cellular tumor antigen p53 (Homo sapiens) (P04637 whole entry, looked up): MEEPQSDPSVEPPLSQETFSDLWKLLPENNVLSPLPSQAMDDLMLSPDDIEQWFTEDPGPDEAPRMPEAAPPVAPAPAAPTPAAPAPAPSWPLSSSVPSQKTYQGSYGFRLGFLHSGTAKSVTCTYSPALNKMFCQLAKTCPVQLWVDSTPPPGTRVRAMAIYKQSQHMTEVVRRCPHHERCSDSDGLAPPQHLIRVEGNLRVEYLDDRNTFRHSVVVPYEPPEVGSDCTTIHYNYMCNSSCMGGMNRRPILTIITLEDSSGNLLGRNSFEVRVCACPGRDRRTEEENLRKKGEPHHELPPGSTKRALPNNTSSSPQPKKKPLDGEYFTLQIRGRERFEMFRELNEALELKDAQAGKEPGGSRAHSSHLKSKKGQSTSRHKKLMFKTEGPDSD

CCN(Cc1cccc(S(=O)(=O)O)c1)c1ccc(C(=C2C=CC(=[N+](CC)Cc3cccc(S(=O)(=O)O)c3)C=C2)c2ccccc2S(=O)(=O)[O-])cc1
inactive: [1] | [3] | [4] | [5] | [7] | [8] | [9] | [10] | [11] | [12] | [13] | [14] | [15] | [16] | [17] | [18] | [19]
active: [2] 19.4 µM | [6] 35.5 µM

c1ccc2n[nH]nc2c1
inactive: [1] | [2] | [3] | [4] | [5] | [6] | [7] | [8] | [9] | [10] | [11] | [12] | [13] | [14] | [15] | [16] | [17] | [20] | [18] | [19]

O=C1c2ccccc2C(=O)N1CCc1noc(-c2ccc(CN3CCCCCC3)s2)n1
inactive: [1] | [2] | [3] | [4] | [5] | [6] | [7] | [8] | [10] | [11] | [12] | [13] | [14] | [15] | [16] | [17] | [20] | [18] | [19]

CCCCCCCCOc1ccc(C(=O)c2ccccc2)c(O)c1
inactive: [1] | [2] | [3] | [4] | [5] | [6] | [7] | [8] | [9] | [10] | [11] | [12] | [13] | [14] | [15] | [16] | [18] | [19]

CCCCCCCCOC(=O)c1cc(O)c(O)c(O)c1
inactive: [1] | [11] | [12] | [13] | [14] | [15] | [16] | [17] | [20] | [18] | [19]
active: [2] 27.6 µM | [3] 50 µM | [4] 67.9 µM | [5] 36.8 µM | [6] 32.9 µM | [7] 63.3 µM | [8] 42.6 µM | [9] 62.6 µM | [10] 8.13 µM

O=CCCCC=O
active: [4] 83.5 µM and 84.6 µM | [5] 69.9 µM and 37 µM
inactive: [1] | [2] | [3] | [4] | [6] | [7] | [8] | [9] | [10] | [11] | [12] | [13] | [14] | [15] | [16] | [17] | [20] | [18] | [19]

Cc1cn([C@H]2C[C@H](N=[N+]=[N-])[C@@H](CO)O2)c(=O)[nH]c1=O
inactive: [1] | [2] | [3] | [4] | [5] | [6] | [7] | [8] | [9] | [10] | [11] | [12] | [13] | [14] | [15] | [16] | [17] | [18]

CCOC(=O)O[C@H](C)OC(=O)c1ccc2c(c1)cc(C(=O)NC1CCN(C(C)C)CC1)n2Cc1cc(-c2ccc(Cl)s2)on1
inactive: [11] | [12] | [13] | [16] | [17] | [20] | [18] | [19]
active: [2] 16.1 µM | [3] 27.9 µM | [4] 55.8 µM | [5] 81.9 µM | [6] 13.5 µM | [7] 80.9 µM | [8] 72.9 µM | [10] 23.7 µM | [14] 54.1 µM | [15] 47.6 µM

CCCCCCCCN(C)CCCCCCCC
inactive: [3] | [4] | [5] | [6] | [9] | [10] | [11] | [12] | [13] | [14] | [15] | [17] | [20] | [18] | [19]

CCCCCCCCCCCCO
inactive: [2] | [3] | [4] | [5] | [7] | [8] | [9] | [10] | [11] | [12] | [13] | [14] | [15] | [16] | [17] | [20] | [18] | [19]

COCC(C)OCC(C)OCC(C)O (configuration not stated)
inactive: [1] | [10] | [11] | [12] | [13] | [14] | [15] | [16] | [17] | [20] | [18] | [19]

CC(O)CC(C)(C)O (configuration not stated)
inactive: [1] | [3] | [4] | [5] | [6] | [7] | [8] | [9] | [10] | [11] | [12] | [13] | [14] | [15] | [16] | [17] | [20] | [18] | [19]
